Reference: PubChem BioAssay AID2289 (National Center for Advancing Translational Sciences (NCATS), 2010)
The campaign covered roughly 340,000 compounds. About 3,300 (0.97%) were called active. About 9% were inconclusive and are not listed. Calls come from the whole dose curve; as a rule, active = well fitted inhibition curve with a large enough effect; inconclusive = small, poorly fitted or top-dose-only effect, or effect the other way; inactive = flat fitted curve, though single readings scatter. This is one part of the list.

Assay: qHTS Assay for Modulators of miRNAs and/or Inhibitors of miR-21; note: nearly all actives have a fitted effect of over 55% in size
Details: HeLa miR-21-FLuc reporter, luciferase luminescence, 48 h; actives lower the signal
Outline: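 HeLa cells endogenously expressing miR-21, stably carrying CMV-driven firefly luciferase with a downstream miR-21 binding site, 2000 cells/well. Titrations up to approximately 40 uM, 48 hours; luciferase luminescence read.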
Potency is the fitted concentration of half-maximal effect.

Potency, active:
Cc1ccccc1OCCNC(=O)c1ccc2ccccc2n1 5.21 µM
C/C(=N\NC(=O)c1csc(C)c1C)c1ccc(C)s1 13.1 µM
Cc1ccc2cc(CCNC(=O)c3cccs3)c(=O)[nH]c2c1 4.14 µM
CCC(C)(C)C1CCc2[nH]nc(C(=O)N/N=C(\C)c3ccco3)c2C1 (stereo not given) 2.61 µM
CCC(=O)Nc1ccc(-c2ccc(N3CCCCC3)nn2)cc1 4.14 µM
Cc1ccccc1-c1nnc(SCC(=O)N(C)C2CCCCC2)o1 14.7 µM
CC(=O)c1ccc(N/C=C\C(=O)c2ccc(C)cc2)cc1 1.31 µM
c1ccc(CCn2nnc3ccccc32)cc1 14.7 µM
Nc1c(-c2ccc3c(c2)OCCO3)oc2ccccc2c1=O 2.93 µM
COc1cccc(CNc2nc3nc(C)c(Cl)c(C)n3n2)c1 10.4 µM
COc1ccccc1/C=C/C=N/Nc1cccc(C(=O)O)c1 0.185 µM
N#Cc1c(-n2ncnc2-c2ccc(F)cc2)sc2c1CCCCC2 3.69 µM
CC(=O)c1cccc(OCc2cc(C(=O)N(C)CCC3CCOCC3)no2)c1 16.5 µM
Nc1ccc2oc(-c3ccccc3Cl)cc(=O)c2c1O 6.56 µM
COc1cccc(C2(O)CC(C(F)(F)F)=NN2C(=O)c2ccccn2)c1 (stereo not given) 13.1 µM
O=C(COc1ccc(Cl)cc1Cl)c1ccc[nH]1 10.4 µM
Clc1ccc(OCCSc2ncccn2)c(Br)c1 1.31 µM
COc1cc2c(cc1OC)CN(c1ncccc1[N+](=O)[O-])CC2 18.5 µM
Clc1ccccc1OCc1nnc(-c2ccccc2Br)o1 4.65 µM
CCC(NC(=O)c1ccccc1NC(=O)c1ccc(OC)cc1)C(=O)N1CCCC1 (stereo not given) 6.56 µM
O=C(N/N=C/c1cccc(F)c1)NC1CCCCC1 16.5 µM
Cc1cccc(OCCCn2c(=O)sc3ccccc32)c1 14.7 µM
N/C(=N\OC(=O)c1ccc2ccccc2c1)c1ccncc1 0.585 µM
COC(=O)c1cc2c(s1)-c1ccc(OC)cc1CC2 6.56 µM
C=COC(=O)CSc1nc(-c2cccs2)ccc1C#N 0.927 µM
CC/C(=N\NC(=O)c1c[nH]c2ccccc12)c1cccs1 2.93 µM
CCN1CCN(Cc2ccc(NC(=O)Nc3ccccc3Cl)cc2)CC1 1.31 µM
Nc1cccc2c1C(=O)N(CCOc1ccc(F)cc1)C2=O 0.826 µM
Cn1c(COc2ccc(F)cc2)nc2ccccc21 2.93 µM
COc1ccc(CNc2nc3nc(C)c(Cl)c(C)n3n2)cc1 16.5 µM
COc1ccc2oc(=O)c(-c3nc4ccccc4o3)cc2c1 9.27 µM
CC(=O)Cn1nnc2sc(-c3ccccc3)cc2c1=O 1.85 µM
Oc1c(/C=N/Nc2cccc3cccnc23)ccc2ccccc12 7.36 µM
CSc1ncc(-c2ccc(Cl)cc2)[nH]1 1.65 µM
O=C(CSc1ccccc1)NC1CCCCCC1 14.7 µM
COc1ccc(NC(=S)Nc2cc(C)[nH]n2)cc1Cl 18.5 µM
CCCCc1ccc(NC(=O)C2CCCO2)cc1 (stereo not given) 1.85 µM
O=C(COC(=O)c1cc2ccccc2oc1=O)Nc1ccc(F)cc1F 6.56 µM
COc1ccc(C2=NN(S(C)(=O)=O)C(c3ccc4nccnc4c3)C2)cc1 (stereo not given) 7.36 µM
Cc1ccc(-c2nc3ccccc3s2)cc1NC(=S)NC(=O)c1cccc2ccccc12 4.65 µM
O=C(O)c1ccccc1N/N=C/c1cc(Br)cc(Br)c1O 2.07 µM
O=C(Nc1cc2c(cc1Cl)OCCCO2)c1ccco1 3.69 µM
N#Cc1ccccc1OCc1nnc(-c2ccccc2Br)o1 1.31 µM
O=C(N/N=C/c1ccccc1[N+](=O)[O-])c1cccs1 2.93 µM
Cc1ccc2c(C)c(C(=O)N3CCCC(C(N)=O)C3)oc2c1C (stereo not given) 13.1 µM
Cn1c(NC(=O)CCC2CCCCC2)cc(=O)n(C)c1=O 1.17 µM
COc1ccc(C2CC(C)(c3ccc(OC)cc3)Nc3ccccc3N2)cc1 (stereo not given) 7.36 µM
c1ccc2nc(-c3ccc(-n4ccnc4)cc3)ccc2c1 0.826 µM
O=C(Cc1cccs1)NCc1cc(Cl)cc(Cl)c1 14.7 µM
CSc1ccccc1OCc1cc(C(=O)N(C)Cc2ccncn2)no1 8.26 µM
Cc1c(C(=O)N2CCc3ccccc32)oc2ccccc12 0.736 µM
Cc1nnc(SCc2nc(N)nc(Nc3ccccc3)n2)s1 11.7 µM
O=C(N/N=C\c1ccco1)Nc1cccc(Cl)c1 1.85 µM
C=CCn1c(C)nc2c(sc3nc4c(cc32)COC(C)(C)C4)c1=O 0.656 µM
c1ccc(CCc2nc3ccccc3[nH]2)cc1 9.27 µM
COc1ccc(-c2nn(-c3ccccc3)cc2C#N)cc1 4.14 µM
Clc1ccccc1-c1nnc(COc2ccccc2)o1 5.85 µM
CCOC(=O)c1ccc(Nc2cnc3ccccc3n2)cc1 1.47 µM
O=C(/C=C/Nc1ccc(F)c(F)c1)c1ccc(Br)cc1 1.85 µM
c1ccc2nc(SCc3cn4ccccc4n3)cnc2c1 9.27 µM
COc1ccc2cc(-c3ccn[nH]3)ccc2c1 0.927 µM
COc1cc2ccccc2cc1C(=O)Nc1ccccc1C 3.29 µM
CC(=O)Nc1ccc(/C=N/Nc2nc3ccccc3s2)cc1 0.185 µM
CC(C)N1CCC(=NNC(=O)c2cccs2)CC1 6.56 µM
C(=C\c1ccco1)/c1ccc2ccccc2n1 0.656 µM
